Experimental data as given in the supplement of paper PMC6555819.

Key:
Experiment in all cases: PBM binding z-score (relative to random genomic background probes); higher = stronger binding; sequences stand for … in GC…GCGATTGACAGCGTAGAATGAAGG
[1] = system: FXR:RXRa (NR concentration 270 nM, RXRa partner concentration 90 nM)
Method in brief: (§1)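 Ligand-free nuclear receptor dimers were applied to custom Agilent 4×180K protein-binding microarrays whose double-stranded probes carried direct-repeat seeds, single-nucleotide variants, half-site ablations and random human genomic background sequences in 34-nt variable regions. Incubation lasted 1 h. Binding z-scores were computed against the random background probes from regression-normalized fluorescence.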

[2] = system: LXRa:RXRa (NR concentration 270 nM, RXRa partner concentration 90 nM)
Method in brief: as §1

[3] = system: LXRa homodimer (NR concentration 270 nM)
Method in brief: as §1

[4] = system: LXRb:RXRa (NR concentration 270 nM, RXRa partner concentration 90 nM)
Method in brief: as §1

[5] = system: LXRb homodimer (NR concentration 270 nM)
Method in brief: as §1

[6] = system: PPARa:RXRa (NR concentration 270 nM, RXRa partner concentration 90 nM)
Method in brief: as §1

[7] = system: PPARg:RXRa (NR concentration 180 nM, RXRa partner concentration 90 nM)
Method in brief: as §1

[8] = system: PPARg:RXRa 270nM:90nM, anti-RXR (NR concentration 270 nM, RXRa partner concentration 90 nM)
Method in brief: as §1

[9] = system: PPARg:RXRa 30nM:10nM, anti-RXR (NR concentration 30 nM, RXRa partner concentration 10 nM)
Method in brief: as §1

[10] = system: PPARg:RXRa 90nM:30nM, anti-RXR (NR concentration 90 nM, RXRa partner concentration 30 nM)
Method in brief: as §1

[11] = system: PPARg:RXRa DBDmut IVT, anti-RXR (DBD mutation: RXRa K156A/R161A, NR concentration 270 nM, RXRa partner concentration 90 nM)
Method in brief: as §1

[12] = system: PPARg:RXRa IVT, anti-PPARg (NR concentration 270 nM, RXRa partner concentration 90 nM)
Method in brief: as §1

[13] = system: PPARg DBDmut:RXRa IVT, anti-PPARg (DBD mutation: PPARg1 K132A/R137A, NR concentration 270 nM, RXRa partner concentration 90 nM)
Method in brief: as §1

[14] = system: PPARg DBDmut IVT, anti-PPARg (DBD mutation: PPARg1 K132A/R137A, NR concentration 270 nM)
Method in brief: as §1

[15] = system: PPARg homodimer (NR concentration 180 nM)
Method in brief: as §1

[16] = system: PXR:RXRa (NR concentration 270 nM, RXRa partner concentration 90 nM)
Method in brief: as §1

[17] = system: PXR homodimer (NR concentration 270 nM)
Method in brief: as §1

[18] = system: RARa:RXR (NR concentration 270 nM, RXRa partner concentration 90 nM)
Method in brief: as §1

[19] = system: RARa homodimer (NR concentration 270 nM)
Method in brief: as §1

[20] = system: RARb:RXRa (NR concentration 270 nM, RXRa partner concentration 90 nM)
Method in brief: as §1

Sequence	PBM binding z-score [1]	PBM binding z-score [2]	PBM binding z-score [3]	PBM binding z-score [4]	PBM binding z-score [5]	PBM binding z-score [6]	PBM binding z-score [7]	PBM binding z-score [8]	PBM binding z-score [9]	PBM binding z-score [10]	PBM binding z-score [11]	PBM binding z-score [12]	PBM binding z-score [13]	PBM binding z-score [14]	PBM binding z-score [15]	PBM binding z-score [16]	PBM binding z-score [17]	PBM binding z-score [18]	PBM binding z-score [19]	PBM binding z-score [20]
TAATATAGGTAAAGGTGAAAGTCGAACGATATGA	1.14	1.33	0.478	1.55	0.351	4.23	6.52	6.14	4.8	6.35	6.04	6.44	2.33	2.3	2.1	1.02	0.701	1.8	1.92	2.03
CCTTACGGGTCAAGGTGATAGCACGGGTGGTACG	5.64	3.5	-0.313	2.67	-0.389	4.8	4.43	4.52	1.62	3.34	1.85	3.49	-0.115	-0.375	1.63	2.89	-0.103	3.84	0.455	4.11
ACTAGTTGGTCAGCTGAGGTCACAGACAATTCGG	2.95	3.29	1.84	3.27	0.184	3.71	1.72	2.16	0.454	1.43	1.59	2.68	0.63	0.453	2.49	5.14	1.43	4.65	0.482	3.48
TTACCAAGGTGAAAGGTCGTTGACGCACGCCTTG	4.03	3.4	0.245	2.91	-0.135	5.49	8.84	8.07	6.9	8.64	2.81	4.77	0.591	0.0484	2.15	4.13	0.552	5.9	-0.179	3.21
TCGAGCAGGTTAGTCGGGGCATTCAGCCAACATA	-0.0429	-0.284	-0.517	0.593	-0.865	0.572	-0.408	-0.00465	0.101	0.383	0.239	0.431	-0.862	-0.407	-0.0263	0.125	-0.131	0.109	-0.676	0.557
CCGACTGGGGCAAAGGTTATCATACTCAGTACGA	1.81	1.66	0.176	1.87	-1.04	5.54	10.5	9.03	8.6	9.34	4.35	5.85	-0.186	0.138	2.13	2.11	-0.0954	3.14	-0.00422	2.08
ACTAATAGTTGACTTAGGGCAACCGATACGACGC	0.35	0.168	0.0838	-0.131	0.352	-0.132	0.962	0.054	0.137	0.153	0.0501	0.335	0.861	0.863	0.622	0.0101	0.295	0.399	0.56	1.01
CCTATTAGCTGACCATAAGGGCAACCGAAGCTCG	0.524	0.335	0.221	0.0745	0.36	0.273	0.333	-0.0328	-0.243	-0.184	0.163	0.429	-0.689	0.266	1.42	0.183	0.353	0.375	0.765	1.18
CCTATTAGTTGACCATAAGGACAACCGAAGCTCG	1.29	0.43	0.89	0.473	1.33	0.262	0.871	0.107	0.251	0.449	0.245	0.48	1.08	1.03	2.6	0.623	1.23	1.27	2.5	1.22
ACTTACGGGTCACCGAGGTTATAGCACGCGTATA	7.33	5.59	1.1	4.77	0.402	6.19	7.11	6.57	3.18	5.44	4.12	5.23	2.17	1.98	3.07	5.54	3.25	6.06	1.56	4.67
ACTAGCAGGCCGAGGGTCACTCAAGATTAGTCCG	0.88	1.52	-0.557	1.31	-0.725	2.71	3.61	4.99	2.21	4.78	-0.156	1.16	-0.888	-0.885	0.902	1.71	-0.0802	2.32	-0.0933	2.43
GGAACGAGGGCAATCGAGTTGATAGCATGGCGAT	0.644	0.434	-0.647	-0.187	-0.883	1.38	1.12	0.753	-0.285	0.268	3.45	2.82	-0.0288	-1.1	-0.25	3.29	0.305	0.677	-0.463	1.6
GGAACGAGCGCAAGTTGATAGCAGAGTTTGATGG	-0.654	-0.851	-0.781	-1.08	-1.48	-0.641	0.166	-0.948	-0.778	-0.888	-0.621	-0.838	-2.04	-1.98	-1.77	-0.63	-0.349	-1.15	-1.13	-0.612
CCTACTGGGCCAAAGGTAATTGATTCCAATGCTC	-0.451	-0.199	-0.379	-0.0867	-0.845	3.66	8.76	7.99	6.87	8.72	5.36	4.68	0.0261	0.0447	0.234	-0.286	-0.264	-0.0121	-0.474	0.179
CCTTTCGGGTCAAGGTTATAGCACGGGTGGTACG	5.72	3.85	0.197	3.11	0.545	5.06	4	5.1	1.91	4.2	1.96	3.48	0.691	0.648	2.93	3.67	0.171	4.51	0.494	4.3
GGAACGAGGGCATTCAAGTTGATAGCATGGCGAT	1.18	1.46	-0.583	0.241	-0.723	1.52	1.12	0.948	-0.0725	0.427	2.92	2.13	-0.155	-0.574	-0.338	2.92	0.722	0.791	-0.689	1.9
GCTGCTAGGGCAGGTTGGTCAGCTAACGGGTACG	-0.531	-0.752	-0.652	-1.01	-0.94	-0.594	-0.438	-0.678	-1.11	-1.1	0.814	0.109	-1.41	-2.26	-0.535	-0.732	-0.597	-0.985	-1.07	1.16
CAAACTAGGTCATTGACAGGACAGTGAATAGTAA	4.7	3.38	0.946	2.29	0.688	4.71	7.82	6.85	3.97	6.16	8.37	8.3	2.39	1.76	2.3	1.73	0.252	2.35	0.262	3.75
CGTCCAAGGTCAAGGTCAGTGTAAGAGACTCGAA	7.52	5.66	1.6	4.66	0.633	5.87	6.25	6.02	2.39	4.8	3.46	4.48	2.06	0.0248	3.45	5.09	1.07	5.28	2.14	5.47
TTACCAAGGTGAGCTGATGTCGTTGATCCAACTC	0.178	-0.111	-0.671	-0.252	-0.971	0.344	0.146	0.25	0.147	0.11	1.17	1.55	-0.517	0.259	-0.264	0.24	-0.552	0.2	-0.759	0.933
TAGCCTAGGTCAGATCAGGCCAGTATACGCTATA	2.57	1.55	-0.196	0.898	-0.239	1.69	0.794	0.923	0.0567	0.604	0.459	1.56	0.119	-0.493	0.306	2.07	-0.691	1.21	-0.581	2.93
TCTCGCAGGCCAGAGGGTCACTCAAGAGGTACGG	1.04	1.1	-0.517	1.02	-1.09	2.32	0.92	1.95	2.05	1.91	0.998	0.394	-0.712	-0.719	0.381	1.62	-0.348	2.25	-0.311	2.45
TCATATGGGTAAATGCTAGGTGAAAGTCCGATCT	0.03	0.212	0.0774	0.31	-0.359	0.897	0.667	1.71	2.1	1.91	2.91	2.07	0.703	0.469	-0.0354	0.217	-0.0586	0.519	-0.166	0.208
CAAACTAGGTCACCGGAAGGTCAAAGACCGCATG	5.97	5.91	4.14	4.91	1.03	6.19	9.78	7.64	5.86	7.65	8.27	8.78	2.33	1.54	7.7	5.6	1.46	7.13	2.64	5.2
TCTTTTAGATCAATAGAGGTTAAGAAAGTGCGCT	1.13	4.04	0.769	2.06	0.963	2.16	0.209	2.08	3.57	2.92	1.67	1.53	1.94	1.81	0.69	3.35	0.207	2.08	-0.186	1.23
CCGACTGGGACAAGGTTACCATAACGCACAGCCA	0.29	0.604	-0.141	0.507	-0.706	1.49	1.92	2.18	0.494	1.59	2.14	2.07	-0.366	-0.958	0.825	0.206	-0.361	0.82	0.13	0.882
CGAACGAGGGCGTGAGTTGATAGCAAATGCCGAT	-0.128	-0.241	-0.781	-0.468	-0.878	0.0145	0.401	0.0824	-0.205	-0.084	0.665	0.126	-0.548	-1.21	-0.313	-0.163	-0.37	-0.268	-0.533	0.442
ACCGACAGGTGAGTGAAGGTAACTCAGCTGGACG	0.184	-0.107	-0.658	-0.575	-0.831	0.00904	0.444	0.0898	-0.38	-0.0157	0.224	0.64	0.0319	-0.41	-0.391	-0.571	-0.481	-0.0449	-0.642	0.605
